Positions count from the first letter of the chain named. Over roughly 16,000 sequences, “ka relative to ugcaugu” has its median near 0.096; the highest 2% begin near 0.35. The full list was thinned out, with the highest values kept by preference.
T1: RBFOX1 RRM RbFoxmut (Fox-RRM*) (Homo sapiens, UniProt Q9NWB1 109-208, R118D;E147R;N151S;E152T)
T1 sequence: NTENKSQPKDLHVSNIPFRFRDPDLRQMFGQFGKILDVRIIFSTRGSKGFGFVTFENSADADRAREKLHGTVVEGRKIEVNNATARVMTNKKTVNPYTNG

B1: ACGAAGA (DNA:RNA)
RNA: GGGAGACCGGAAUUCAGAUUGUCCACGAAGAUUAAAUCCCGUCGUAGCCACCA
DNA 1: CAATCTGAATTCCGGTCTCCC
DNA 2: TGGTGGCTACGACGGGATT
B2: UUCGCAG (DNA:RNA)
RNA: GGGAGACCGGAAUUCAGAUUGUCCUUCGCAGUUAAAUCCCGUCGUAGCCACCA
DNA 1: CAATCTGAATTCCGGTCTCCC
DNA 2: TGGTGGCTACGACGGGATT
B3: GACGGCA (DNA:RNA)
RNA: B2 RNA with U25G, U26A, C29G, A30C, G31A
DNA 1: CAATCTGAATTCCGGTCTCCC
DNA 2: TGGTGGCTACGACGGGATT
B4: AUUGGAU (DNA:RNA)
RNA: B2 RNA with U25A, C27U, C29G, G31U
DNA 1: CAATCTGAATTCCGGTCTCCC
DNA 2: TGGTGGCTACGACGGGATT
B5: UGUUUUU (DNA:RNA)
RNA: B2 RNA with U26G, C27U, G28U, C29U, A30U, G31U
DNA 1: CAATCTGAATTCCGGTCTCCC
DNA 2: TGGTGGCTACGACGGGATT
B6: UGUCCGU (DNA:RNA)
RNA: B2 RNA with U26G, C27U, G28C, A30G, G31U
DNA 1: CAATCTGAATTCCGGTCTCCC
DNA 2: TGGTGGCTACGACGGGATT
B7: UGUGUUU (DNA:RNA)
RNA: B2 RNA with U26G, C27U, C29U, A30U, G31U
DNA 1: CAATCTGAATTCCGGTCTCCC
DNA 2: TGGTGGCTACGACGGGATT
B8: ACCUGUG (DNA:RNA)
RNA: B1 RNA with G27C, A28U, A29G, G30U, A31G
DNA 1: CAATCTGAATTCCGGTCTCCC
DNA 2: TGGTGGCTACGACGGGATT
B9: UGUGUGU (DNA:RNA)
RNA: B2 RNA with U26G, C27U, C29U, A30G, G31U
DNA 1: CAATCTGAATTCCGGTCTCCC
DNA 2: TGGTGGCTACGACGGGATT
B10: CUGUCGU (DNA:RNA)
RNA: B1 RNA with A25C, C26U, A28U, A29C, A31U
DNA 1: CAATCTGAATTCCGGTCTCCC
DNA 2: TGGTGGCTACGACGGGATT
B11: CUGUUUG (DNA:RNA)
RNA: B2 RNA with U25C, C27G, G28U, C29U, A30U
DNA 1: CAATCTGAATTCCGGTCTCCC
DNA 2: TGGTGGCTACGACGGGATT
B12: CCCUGUG (DNA:RNA)
RNA: B2 RNA with U25C, U26C, G28U, C29G, A30U
DNA 1: CAATCTGAATTCCGGTCTCCC
DNA 2: TGGTGGCTACGACGGGATT
B13: CUGUGUG (DNA:RNA)
RNA: B2 RNA with U25C, C27G, G28U, C29G, A30U
DNA 1: CAATCTGAATTCCGGTCTCCC
DNA 2: TGGTGGCTACGACGGGATT
B14: CUGUGUU (DNA:RNA)
RNA: B1 RNA with A25C, C26U, A28U, A29G, G30U, A31U
DNA 1: CAATCTGAATTCCGGTCTCCC
DNA 2: TGGTGGCTACGACGGGATT
B15: CUGUUGU (DNA:RNA)
RNA: B1 RNA with A25C, C26U, A28U, A29U, A31U
DNA 1: CAATCTGAATTCCGGTCTCCC
DNA 2: TGGTGGCTACGACGGGATT
B16: UGUUUGU (DNA:RNA)
RNA: B1 RNA with A25U, C26G, G27U, A28U, A29U, A31U
DNA 1: CAATCTGAATTCCGGTCTCCC
DNA 2: TGGTGGCTACGACGGGATT
B17: AAGACCU (DNA:RNA)
RNA: B1 RNA with C26A, A29C, G30C, A31U
DNA 1: CAATCTGAATTCCGGTCTCCC
DNA 2: TGGTGGCTACGACGGGATT
B18: GACUUGG (DNA:RNA)
RNA: B2 RNA with U25G, U26A, G28U, C29U, A30G
DNA 1: CAATCTGAATTCCGGTCTCCC
DNA 2: TGGTGGCTACGACGGGATT
B19: CCCAUAU (DNA:RNA)
RNA: B1 RNA with A25C, G27C, A29U, G30A, A31U
DNA 1: CAATCTGAATTCCGGTCTCCC
DNA 2: TGGTGGCTACGACGGGATT
B20: UUCGAGC (DNA:RNA)
RNA: B2 RNA with C29A, A30G, G31C
DNA 1: CAATCTGAATTCCGGTCTCCC
DNA 2: TGGTGGCTACGACGGGATT
B21: GAAGACC (DNA:RNA)
RNA: B1 RNA with A25G, C26A, G27A, A28G, G30C, A31C
DNA 1: CAATCTGAATTCCGGTCTCCC
DNA 2: TGGTGGCTACGACGGGATT
B22: CAAUUUU (DNA:RNA)
RNA: GGGAGACCGGAAUUCAGAUUGUCCCAAUUUUUUAAAUCCCGUCGUAGCCACCA
DNA 1: CAATCTGAATTCCGGTCTCCC
DNA 2: TGGTGGCTACGACGGGATT
B23: CUCUUGA (DNA:RNA)
RNA: B22 RNA with A26U, A27C, U30G, U31A
DNA 1: CAATCTGAATTCCGGTCTCCC
DNA 2: TGGTGGCTACGACGGGATT
B24: UUUGGCC (DNA:RNA)
RNA: B2 RNA with C27U, C29G, A30C, G31C
DNA 1: CAATCTGAATTCCGGTCTCCC
DNA 2: TGGTGGCTACGACGGGATT
B25: GACUCAA (DNA:RNA)
RNA: B2 RNA with U25G, U26A, G28U, G31A
DNA 1: CAATCTGAATTCCGGTCTCCC
DNA 2: TGGTGGCTACGACGGGATT
B26: UGUGUCG (DNA:RNA)
RNA: B2 RNA with U26G, C27U, C29U, A30C
DNA 1: CAATCTGAATTCCGGTCTCCC
DNA 2: TGGTGGCTACGACGGGATT
B27: CCCUGUC (DNA:RNA)
RNA: B22 RNA with A26C, A27C, U29G, U31C
DNA 1: CAATCTGAATTCCGGTCTCCC
DNA 2: TGGTGGCTACGACGGGATT
B28: UGUUGUG (DNA:RNA)
RNA: B22 RNA with C25U, A26G, A27U, U29G, U31G
DNA 1: CAATCTGAATTCCGGTCTCCC
DNA 2: TGGTGGCTACGACGGGATT
B29: UGUGUAG (DNA:RNA)
RNA: B2 RNA with U26G, C27U, C29U
DNA 1: CAATCTGAATTCCGGTCTCCC
DNA 2: TGGTGGCTACGACGGGATT
B30: UGUGUUG (DNA:RNA)
RNA: B2 RNA with U26G, C27U, C29U, A30U
DNA 1: CAATCTGAATTCCGGTCTCCC
DNA 2: TGGTGGCTACGACGGGATT
B31: UGUAGUG (DNA:RNA)
RNA: B2 RNA with U26G, C27U, G28A, C29G, A30U
DNA 1: CAATCTGAATTCCGGTCTCCC
DNA 2: TGGTGGCTACGACGGGATT
B32: UGUCGUG (DNA:RNA)
RNA: B2 RNA with U26G, C27U, G28C, C29G, A30U
DNA 1: CAATCTGAATTCCGGTCTCCC
DNA 2: TGGTGGCTACGACGGGATT
B33: UGUGUCU (DNA:RNA)
RNA: B22 RNA with C25U, A26G, A27U, U28G, U30C
DNA 1: CAATCTGAATTCCGGTCTCCC
DNA 2: TGGTGGCTACGACGGGATT
B34: CUGUGUC (DNA:RNA)
RNA: B22 RNA with A26U, A27G, U29G, U31C
DNA 1: CAATCTGAATTCCGGTCTCCC
DNA 2: TGGTGGCTACGACGGGATT

Biological target: T1, RBFOX1 RRM RbFoxmut (Fox-RRM*)
Experiment: EMSA; HiTS-Eq, 1 nM pool, 10 min; buffer printed only for the single-RNA assays: 10 mM Tris pH 7.5, 150 mM NaCl, 3.4 mM EDTA, 0.001% NP-40, 30 C
Conditions: tags: His6 N-terminal (pET28a); label: 5' 32P
How it was run: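 A pool of RNA with 7 randomized nucleotides, 5′-radiolabelled and with DNA-annealed flanks, was equilibrated at 1 nM for 10 min in 50 µL with purified RbFox RRM, wild type or mutant, across increasing protein concentrations. Free RNA was separated by 8% native PAGE, excised, reverse-transcribed, barcoded by PCR and sequenced. Relative association constants were obtained from read-count changes of each RNA species versus the control reaction and normalised to the cognate motif.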

Binder	binding signal
B1	0.105 KA relative to UGCAUGU
B2	0.0914 KA relative to UGCAUGU
B3	0.149 KA relative to UGCAUGU
B4	0.0952 KA relative to UGCAUGU
B5	0.0878 KA relative to UGCAUGU
B6	0.147 KA relative to UGCAUGU
B7	0.115 KA relative to UGCAUGU
B8	0.139 KA relative to UGCAUGU
B9	0.366 KA relative to UGCAUGU
B10	0.138 KA relative to UGCAUGU
B11	0.75 KA relative to UGCAUGU
B12	0.138 KA relative to UGCAUGU
B13	0.388 KA relative to UGCAUGU
B14	0.14 KA relative to UGCAUGU
B15	0.166 KA relative to UGCAUGU
B16	0.549 KA relative to UGCAUGU
B17	0.0678 KA relative to UGCAUGU

Binder	binding signal
B18	0.129 KA relative to UGCAUGU
B19	0.0892 KA relative to UGCAUGU
B20	0.116 KA relative to UGCAUGU
B21	0.0506 KA relative to UGCAUGU
B22	0.0669 KA relative to UGCAUGU
B23	0.107 KA relative to UGCAUGU
B24	0.282 KA relative to UGCAUGU
B25	0.0967 KA relative to UGCAUGU
B26	0.253 KA relative to UGCAUGU
B27	0.194 KA relative to UGCAUGU
B28	0.29 KA relative to UGCAUGU
B29	0.196 KA relative to UGCAUGU
B30	0.383 KA relative to UGCAUGU
B31	0.682 KA relative to UGCAUGU
B32	0.193 KA relative to UGCAUGU
B33	0.131 KA relative to UGCAUGU
B34	0.436 KA relative to UGCAUGU

Reference: article PMC9911399, “Two distinct binding modes provide the RNA-binding protein RbFox with extraordinary sequence specificity”
